Screening data deposited in PubChem BioAssay by Broad Institute.
The entries come from a sample that favours hits as a whole.
DUX4 inh = blocks DUX4-driven transcriptional activation; 293T-iDUX4 ZSCAN4-Gaussia luciferase reporter, 24 h; active compounds read low; activity change, negative = inhibition, % (concentration not given with the values); 37,000 compounds, 0.8% hits; AID 1224904;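 active means mean inhibition of at least 10% in the main channel, exceeding the control channel by a set limit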;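 further: 0% = median of neutral control wells and -100% = median of positive control wells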
Numbers without * were called inactive.

What do the screens show for `C[C@@H]1CN([C@@H](C)CO)C(=O)c2c(c3ccccc3n2C)-c2ccccc2CO[C@@H]1CN(C)Cc1ccc(C(F)(F)F)cc1`?
DUX4 inh: -27*

Results for O=S(=O)(c1ccc(F)cc1)N1CCCCN2[C@H](CO)[C@H](c3ccc(C4=CCCCC4)cc3)[C@@H]2C1 ?
DUX4 inh: -42*

Results for CCS(=O)(=O)N1CCCCN2[C@H](CO)[C@@H](c3ccc(-c4ccccc4C)cc3)[C@@H]2C1 ?
DUX4 inh: 10

How did O=C(C[C@@H]1C[C@@H]2c3cc(NC(=O)Nc4ccccc4F)ccc3O[C@@H]2[C@H](CO)O1)NCC1CC1 do in these assays?
DUX4 inh: 5

What do the screens show for `CN1C(=O)c2cc(NC(=O)c3cccc(C(F)(F)F)c3)ccc2OC[C@H]2O[C@@H](CC(=O)NCCN3CCCC3)CC[C@H]21`?
DUX4 inh: -2

How did C[C@@H]1CN([C@H](C)CO)C(=O)c2c(c3ccccc3n2C)-c2ccccc2CO[C@H]1CN(C)Cc1ccc(C(=O)O)cc1 do in these assays?
DUX4 inh: 6

Results for O=C(CC1CC1)N1CC(=O)N2[C@@H](CO)[C@@H](c3ccc(C#Cc4ccccc4)cc3)[C@@H]2C1 ?
DUX4 inh: -4

What do the screens show for `COc1cccc(-c2ccc(C3[C@@H]4CN(S(=O)(=O)c5cccc(Cl)c5)C[C@H]3N4)cc2)c1` (stereo not given in full)?
DUX4 inh: -7

How did O=C(C[C@H]1C[C@H]2c3cc(NC(=O)Cc4ccncc4)ccc3O[C@H]2[C@H](CO)O1)NCc1ccc(-c2ccccc2)cc1 do in these assays?
DUX4 inh: -68*

What do the screens show for `C[C@@H]1CN([C@H](C)CO)C(=O)c2ccccc2-c2ccccc2CO[C@@H]1CN(C)Cc1cccc(F)c1`?
DUX4 inh: -7

How did COc1cc(CN2C[C@@H]3N[C@H](C2)C3c2ccc(-c3cncnc3)cc2)cc(OC)c1 (stereo not given in full) do in these assays?
DUX4 inh: 2

How did OC[C@H]1[C@@H](c2ccc(-c3cccc(F)c3)cc2)[C@H]2CN(Cc3cncnc3)CCCCN21 do in these assays?
DUX4 inh: 5

What do the screens show for `CN(C)C(=O)c1cccc(-c2ccc(C3[C@@H]4CN(S(=O)(=O)c5cccc(Cl)c5)C[C@H]3N4)cc2)c1` (stereo not given in full)?
DUX4 inh: -28*

What do the screens show for `Cc1cccc(-c2ccc([C@@H]3[C@@H](CO)N4CCCCN(Cc5ccncc5)C[C@H]34)cc2)c1`?
DUX4 inh: -5

Results for O=C(Cc1ccccc1)N1CC[C@H]2[C@H](CO)Nc3ccc(C#Cc4ccccc4)cc3[C@H]21 ?
DUX4 inh: 9

What do the screens show for `O=C(c1ccc(F)cc1)N1CC[C@@H]2[C@H](CO)Nc3ccc(C#CC4CC4)cc3[C@@H]21`?
DUX4 inh: 0

What do the screens show for `O=C(C[C@@H]1C[C@H]2c3cc(NC(=O)C4CCC4)ccc3O[C@H]2[C@@H](CO)O1)NCCc1ccccc1`?
DUX4 inh: 9

Results for CC(C)(O)C#Cc1ccc([C@@H]2[C@@H](CO)N3CCCCN(Cc4ccccc4F)C[C@@H]23)cc1 ?
DUX4 inh: 16

What do the screens show for `CN1CCN(C(=O)C[C@H]2C[C@@H]3c4cc(NC(=O)C5CCC5)ccc4O[C@@H]3[C@H](CO)O2)CC1`?
DUX4 inh: 4

How did O=S(=O)(c1ccc(F)cc1)N1CCCCN2[C@@H](CO)[C@@H](c3ccc(C4=CCCCC4)cc3)[C@@H]2C1 do in these assays?
DUX4 inh: -4

How did COc1ccccc1-c1ccc(C2[C@@H]3CN(Cc4cccc(F)c4)C[C@H]2N3)cc1 (stereo not given in full) do in these assays?
DUX4 inh: -48*

How did C[C@H](CO)N1C[C@H](C)[C@@H](CN(C)C(=O)Nc2ccccc2C(F)(F)F)OCc2ccccc2-c2c(n(C)c3ccccc23)C1=O do in these assays?
DUX4 inh: -6

What do the screens show for `O=S(=O)(c1ccccc1F)N1C[C@@H]2[C@H](c3ccccc31)[C@H](CO)N2Cc1ccc2c(c1)OCO2`?
DUX4 inh: -1

How did COc1ccc(NC(=O)N2CCCCN3[C@@H](CO)[C@H](c4ccc(C#CCC(C)C)cc4)[C@@H]3C2)cc1 do in these assays?
DUX4 inh: -1

How did O=S(=O)(c1cccc(F)c1)N1[C@@H]2CNC[C@H]1C2c1ccc(-c2cccnc2)cc1 (stereo not given in full) do in these assays?
DUX4 inh: -1

Results for C[C@@H]1CN([C@@H](C)CO)C(=O)c2ccccc2-c2ccccc2CO[C@@H]1CN(C)Cc1ccc(-c2ccccc2)cc1 ?
DUX4 inh: -29*

How did CC=Cc1ccc2n(c1=O)C[C@@H]1[C@@H](CO)[C@H](C(=O)N[C@H](C)c3ccccc3)[C@H]2N1CC (mixture of isomers) do in these assays?
DUX4 inh: 9

Results for N#Cc1cccc(-c2ccc([C@H]3[C@H]4CN(S(=O)(=O)c5ccccc5)CCCCN4[C@H]3CO)cc2)c1 ?
DUX4 inh: 3

Results for C[C@@H]1CN([C@H](C)CO)C(=O)c2cc(NC(=O)Nc3cccc4ccccc34)ccc2O[C@@H](C)CCCCO[C@@H]1CN(C)S(=O)(=O)c1cn(C)cn1 ?
DUX4 inh: 1

Results for CC(C)[C@H]1C(=O)N[C@H](c2ccccc2)CC=CC[C@@H](C)Oc2ccccc2C(=O)N1C (mixture of isomers) ?
DUX4 inh: -3
